Laboratory results published in PubChem BioAssay.
Measured potencies and affinities stand elsewhere. Active and inactive are the calls of the source. The limit is not given here; nearly all actives have IC50 up to about 0.98 µM.

Biological target: Calcium-dependent protein kinase 1 (Plasmodium falciparum (isolate 3D7)) (UniProt P62344)
Test: PfCDPK1 kinase inhibitors, biochemical, TCAMS library (AID 1159585);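 also: inhibitors leave more ATP so luminescence rises with inhibition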
Conditions: recombinant PfCDPK1, Kinase-Glo ATP depletion luminescence

Chain of Calcium-dependent protein kinase 1 (Plasmodium falciparum (isolate 3D7)) (P62344 whole entry, looked up): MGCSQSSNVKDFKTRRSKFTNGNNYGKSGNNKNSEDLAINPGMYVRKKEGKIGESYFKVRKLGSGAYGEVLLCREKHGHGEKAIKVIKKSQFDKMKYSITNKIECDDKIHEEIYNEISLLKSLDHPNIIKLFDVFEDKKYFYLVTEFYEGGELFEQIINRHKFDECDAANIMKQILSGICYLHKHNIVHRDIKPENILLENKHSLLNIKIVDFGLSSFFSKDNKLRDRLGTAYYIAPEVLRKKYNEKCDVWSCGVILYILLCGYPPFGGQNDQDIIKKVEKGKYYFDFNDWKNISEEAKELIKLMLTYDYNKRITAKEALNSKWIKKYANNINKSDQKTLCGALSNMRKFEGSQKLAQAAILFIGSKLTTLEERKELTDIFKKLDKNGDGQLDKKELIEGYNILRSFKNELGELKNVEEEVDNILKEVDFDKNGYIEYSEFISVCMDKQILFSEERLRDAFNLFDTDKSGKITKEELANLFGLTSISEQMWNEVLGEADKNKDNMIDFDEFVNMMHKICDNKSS

outcome, inactive:
CN(C)c1ccc(NC(=O)Nc2ccnc3ccccc23)cc1Br
COc1cc(OC)cc(C(=O)Nc2nc(-c3ccc(NC(=O)c4ccccc4)cc3)cs2)c1
CCc1cc2c3c(N)nc(N)nc3ccc2n1C(C)(C)C
C[C@@H]1CN(c2ccc3[nH]cc(Sc4ccc(-c5cccs5)cc4)c3c2)C[C@H](C)N1
NS(=O)(=O)c1cccc(N=Cc2c(O)[nH]c3ccc(S(=O)(=O)Cc4c(Cl)cccc4Cl)cc23)c1
CN(c1ccc(NC(=O)Nc2cc(C(C)(C)C)on2)cc1)c1ccnc(NCCN2CCOCC2)n1
N#Cc1cnc(Nc2ccc(Oc3ccccc3)cc2)nc1Nc1cccc(S(N)(=O)=O)c1
CNC(=O)c1ccc(/C=C/C(=O)N2CCc3ccc(-c4ccccc4)cc3C2c2cccc(C(F)(F)F)c2)cc1 (stereo not given)
CCN(CC)CCCC(C)Nc1nc(C=Cc2ccc(Br)cc2)nc2cc(Cl)ccc12 (stereo not given)
CCn1c(-c2nonc2N)nc2c(-c3cc4ccccc4s3)ncc(C(=O)N3CCC(N)C3)c21 (stereo not given)
N#Cc1ccc(C(=O)Nc2cc(-c3cccc(O)c3)cc3[nH]ncc23)cc1
Clc1ccc(C=NNc2ccnc3cc(Cl)ccc23)cc1
Cc1ccccc1Cn1ccc2c3c(N)nc(N)nc3ccc21
O=C(Nc1ccc(OC2CCN(CC3CC3)CC2)c(Cl)c1)c1ccc2ncccc2c1
CCN(CC)CCNC(=O)c1ccc(N=Cc2c(O)[nH]c3ccc(S(=O)(=O)Cc4c(Cl)cccc4Cl)cc23)cc1
